Measured values published in PubChem BioAssay (Tox21).
Inconclusive results are not listed. The source made the active and inactive calls. Calls come from the whole dose curve; as a rule, active = well fitted inhibition curve with a large enough effect in the repeat runs; inconclusive = weak or mixed curves; inactive = no such curve, though single readings can be large or run the other way.

Assay: qHTS assay to identify small molecule antagonists of the thyroid receptor (TR) signaling pathway (AID 743065); note: nearly all actives have a fitted effect of over 55% in size
Details: GH3.TRE-Luc, T3-stimulated luciferase inhibition, 23.5 h; series mostly up to 70.3 µM; activity, negative = inhibition: at the top concentration
Source text: U.S. Tox21 Program National Center for Advancing Translational Sciences [NCATS] NIH Chemical Genomics Center [NCGC] U.S. Environmental Protection Agency [EPA] National Institutes of Environmental Health Sciences [NIEHS] National Toxicology Program [NTP] U.S. Food and Drug Administration [FDA] Tox21 Assay Overview: Thyroid receptor (TR), a nuclear hormone receptor, plays an important role in development, proliferation, differentiation, metabolism, brain function, and cardiovascular system. […] To profile the Tox21 10K compound library in TR signaling, a cell-based GH3-TRE-Luc assay (GH3.TRE-Luc cell line, developed by the laboratory of Dr. Albertinka J. Murk, Wageningen University) was used to measure the inhibition of TR. GH3 (rat pituitary tumor) cells stably expressing a TR activity sensor consisting of two TR response elements and a luciferase reporter gene.
Tox21 Assay Protocol Summary: GH3.TRE-Luc cells were dispensed at 1500 cells/4 uL/well into 1536-well white solid bottom plates using a Multidrop Combi dispenser (Thermo Fisher Scientific Inc., Waltham, MA). After the assay plates were incubated at 37 C for 4 hours, 23 nL of library compound or DMSO controls was transferred to the assay plates by a pintool station (Kalypsys, San Diego, CA), followed by addition of 1 ul of T3 (1 nM, final concentration in the wells) to stimulate TR transactivation. The assay plates were incubated at 37 C for 23.5 h, and then 1 uL of CellTiter-Fluor reagent (Promega, Madision, WI) of measuring cytotoxicity was added to each well using a Bioraptr Flying Reagent Dispenser (FRD) workstation (Beckman Coulter, Indianapolis, IN, USA). The plates were incubated at 37 C and 5% CO2 for additional 30 min, and fluorescence intensity was measured by a ViewLux plate reader (PerkinElmer, Shelton, CT). For measuring luciferase reporter gene activity, 4 uL of ONE-Glo Luciferase Assay reagent (Promega) was added to each well using a Bioraptr FRD (Beckman Coulter), followed by 30 min incubation at room temperature. The luminescence intensity of plates was recorded by a ViewLux plate reader (PerkinElmer, Shelton, CT).
% is set by controls: 0 for no effect and ±100 for the full control effect; potency is the fitted concentration of half-maximal effect.

SMILES	activity, negative = inhibition	Potency
O=[N+]([O-])c1cccc(O)c1	-13.1% [at 95 µM] (inactive)	
CCOP(=S)(OCC)Oc1nc(Cl)n(C(C)C)n1	6.88% (inactive)	
CC(=O)Nc1cc([As](=O)(O)O)ccc1O	0.922% (inactive)	
CCN(Cc1ccc(Cl)nc1)/C(=C/[N+](=O)[O-])NC	5.04% (inactive)	
CCS(=O)(=O)CCSP(=O)(OC)OC	12% (inactive)	
Cc1cc(C)c(C(=O)P(=O)(C(=O)c2c(C)cc(C)cc2C)c2ccccc2)c(C)c1	-0.931% (inactive)	
CN/C(=N\[N+](=O)[O-])NCC1CCOC1 (stereo not given)	2.74% (inactive)	
CCC/C(=N\OCC)C1=C(O)CC(CC(C)SCC)CC1=O (stereo not given)	-0.952% [at 95 µM] (inactive)	
C[C@@H]1CN(C2CCC(C#N)(c3ccc(F)cc3)CC2)CC[C@]1(C(=O)O)c1ccccc1 (stereo not given in full)	7.04% [at 32.5 µM] (inactive)	
N#Cc1ccncc1	13.1% [at 95 µM] (inactive)	
O=C(Cc1ccccc1)OCc1ccccc1	-4.69% [at 95 µM] (inactive)	
CC1(C)COP(Oc2ccccc2)OC1	1.08% (inactive)	
CNCC(=O)c1ccc(O)c(O)c1	9.63% (inactive)	
CC(C)CP(=S)(S)CC(C)C	-5.14% (inactive)	
CNC(=O)Oc1ccc(N(C)C)c(C)c1	-10.2% (inactive)	
CC1=C(C(=O)Nc2ccccc2)S(=O)(=O)CCO1		27.3 µM (active)
C=CC1CC=CCC1 (stereo not given)	6.75% (inactive)	
CCOP(=S)(OCC)Oc1cc(-c2ccccc2)on1	7.94% (inactive)	
CC(N)=S	2.89% (inactive)	
CCNc1nc(NC(C)C)nc(OC)n1	-0.0523% (inactive)	

SMILES	activity, negative = inhibition	Potency
CC(C)COP(=O)(OCC(C)C)OCC(C)C	-13.9% (inactive)	
[O]=[Cd]		inactive
CNNC	-1.37% [at 95 µM] (inactive)	
C=CCC1=C(C)[C@@H](OC(=O)[C@@H]2[C@@H](C=C(C)C)C2(C)C)CC1=O		61.1 µM (active)
O=NN1CCCCC1	0.484% (inactive)	
O=C1OC(=O)C2C1C1(Cl)C(Cl)=C(Cl)C2(Cl)C1(Cl)Cl (stereo not given)	8.11% [at 95 µM] (inactive)	
Nc1n[nH]c(N)n1	-2.96% [at 95 µM] (inactive)	
C#C[C@]1(O)C=C[C@H]2[C@@H]3CCC4=CC(=O)CC[C@@H]4[C@H]3CC[C@@]21CC		11.9 µM (active)
CCOC(=O)CP(=O)(OCC)OCC	3.8% (inactive)	
CCOP(=O)(N=C1SCCS1)OCC	8.79% (inactive)	
CC(C1CC1)C(O)(Cn1cncn1)c1ccc(Cl)cc1 (stereo not given)	-6.55% (inactive)	
N#CCNCC#N	13.2% (inactive)	
O=C(O)c1cccc(Cl)c1	9.47% (inactive)	
CC1(C)C(=O)NC(=O)NC1=O	0.005% (inactive)	
ClC(Br)Br	24.7% (inactive)	
CCOP(=O)(OCC)OP(=O)(OCC)OCC	6.35% (inactive)	
COP(=S)(OC)Oc1c(Cl)cc(C)cc1Cl	-1.49% (inactive)	
C=C(C)[C@@H]1CC=C(C=O)CC1	9.11% (inactive)	
OCCSCSCCO	7.6% (inactive)	
Cc1coc2c1CCC(C)C2 (stereo not given)	-12.1% [at 95 µM] (inactive)	
